# From PubChem BioAssay (EPA / NIEHS)
# Inconclusive results are not listed. The source made the active and inactive calls. The calls were made as follows: active = hit-call score of the fitted dose curve at least 0.9, where 1 is the maximum; inconclusive = response in the unintended direction; inactive = score below 0.9.
# Legend:
# [1] = target: Luciferin 4-monooxygenase (Photinus pyralis) (UniProt P08659); assay: CCTE_Simmons_QuantiLum_inhib_2: CCTE's Firefly Luciferase Inhibition Assay, Simmons Lab (AID 2283767);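 as to AC50: potency for inhibitors that lower luciferase luminescence relative to DMSO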
# Luciferin 4-monooxygenase (Photinus pyralis), sequence (P08659 whole entry, looked up): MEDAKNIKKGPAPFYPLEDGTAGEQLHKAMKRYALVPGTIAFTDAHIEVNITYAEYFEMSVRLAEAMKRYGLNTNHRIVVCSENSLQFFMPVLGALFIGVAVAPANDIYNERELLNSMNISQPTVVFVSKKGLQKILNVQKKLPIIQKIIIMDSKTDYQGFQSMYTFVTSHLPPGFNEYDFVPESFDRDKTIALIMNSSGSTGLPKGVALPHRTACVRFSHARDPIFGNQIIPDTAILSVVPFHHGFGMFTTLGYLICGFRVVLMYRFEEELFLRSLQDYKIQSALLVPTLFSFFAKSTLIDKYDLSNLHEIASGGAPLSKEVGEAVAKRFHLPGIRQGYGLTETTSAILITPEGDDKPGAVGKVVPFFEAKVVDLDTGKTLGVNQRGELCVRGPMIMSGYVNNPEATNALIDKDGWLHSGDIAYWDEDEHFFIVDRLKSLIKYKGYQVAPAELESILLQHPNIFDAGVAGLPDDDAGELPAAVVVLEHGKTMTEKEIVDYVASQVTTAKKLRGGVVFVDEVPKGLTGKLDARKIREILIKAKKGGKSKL
# Procedure, shortened: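 Eight-point titrations of each chemical, 5 nM–87.5 uM final in 0.5% DMSO, were run in three biological replicates against recombinant luciferase for 30 min at 37C. Bioluminescence signal loss, read on reagent injection, gave the inhibition endpoint.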
# [2] = ACEA_ER_AUC_viability: ACEA Biosciences xCELLigence Real-Time Cell Analysis on Estrogen Receptor Agonism for Viability (AID 2283782);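 also: hit means loss of impedance signal meaning reduced cell growth or viability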
# Procedure, shortened: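 Viability endpoint: reduced impedance area under the curve relative to DMSO, recorded by real-time electrode sensing over ~80 h of continuous exposure. Duplicate plates of T47D in hormone-depleted medium; eight concentrations, 1:4 dilutions, 100 uM maximum.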
# [3] = ACEA_AR_agonist_AUC_viability: ACEA Biosciences xCELLigence Real-Time Cell Analysis on Androgen Receptor Agonism for Viability (AID 2283775);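 as to AC50: viability read 80 hours after compound addition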
# Procedure, shortened: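 Viability endpoint from xCELLigence impedance in 22Rv1 prostate cells at 80 h. Eight-point series, 100 uM maximum final.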
# [4] = ACEA_AR_antagonist_AUC_viability: ACEA Biosciences xCELLigence Real-Time Cell Analysis on Androgen Receptor Antagonism for Viability (AID 2283776);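 also: 22Rv1 human prostate cancer cells growing on impedance electrode plates; area under impedance growth curve at 80 h after dosing as viability; hits lower the growth signal relative to DMSO meaning cytotoxicity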
# Procedure, shortened: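 Impedance read-out (RT-CES): area under growth curve at 80 h post-dose, loss of signal scored vs DMSO baseline. 22Rv1 cells; 8-pt 1:4 series, top 100 uM final, ≤0.5% DMSO; biological duplicate.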
# [5] = target: AR (gene 367) (UniProt P10275); assay: ACEA_AR_agonist_80hr: ACEA Biosciences xCELLigence Real-Time Cell Analysis on Androgen Receptor Agonism for Proliferation (AID 2283783);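 also: hits increase impedance growth signal above DMSO baseline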
# AR (gene 367), sequence (P10275 whole entry, looked up): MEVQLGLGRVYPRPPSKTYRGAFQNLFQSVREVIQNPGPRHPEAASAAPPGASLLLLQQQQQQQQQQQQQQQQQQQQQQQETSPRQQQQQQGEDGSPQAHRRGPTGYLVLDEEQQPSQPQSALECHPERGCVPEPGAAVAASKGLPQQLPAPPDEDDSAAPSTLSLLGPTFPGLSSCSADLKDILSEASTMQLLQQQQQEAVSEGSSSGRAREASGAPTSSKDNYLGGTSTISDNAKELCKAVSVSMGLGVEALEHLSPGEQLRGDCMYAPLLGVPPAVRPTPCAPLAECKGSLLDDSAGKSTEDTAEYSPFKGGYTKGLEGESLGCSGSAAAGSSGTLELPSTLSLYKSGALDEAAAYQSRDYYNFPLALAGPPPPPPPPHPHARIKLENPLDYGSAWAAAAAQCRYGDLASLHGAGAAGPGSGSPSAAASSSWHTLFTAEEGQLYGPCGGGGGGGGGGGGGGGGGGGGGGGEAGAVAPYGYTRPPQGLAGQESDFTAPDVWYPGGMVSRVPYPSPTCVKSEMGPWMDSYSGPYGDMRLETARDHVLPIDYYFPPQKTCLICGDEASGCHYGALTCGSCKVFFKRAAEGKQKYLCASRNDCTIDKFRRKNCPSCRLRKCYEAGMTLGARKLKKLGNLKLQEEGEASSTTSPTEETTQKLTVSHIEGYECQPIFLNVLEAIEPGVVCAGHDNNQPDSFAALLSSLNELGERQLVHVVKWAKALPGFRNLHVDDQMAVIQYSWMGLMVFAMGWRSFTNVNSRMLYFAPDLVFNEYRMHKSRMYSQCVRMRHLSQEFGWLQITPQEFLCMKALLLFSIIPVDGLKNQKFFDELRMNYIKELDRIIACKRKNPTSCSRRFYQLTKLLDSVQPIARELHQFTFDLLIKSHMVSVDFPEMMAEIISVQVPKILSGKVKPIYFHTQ
# Procedure, shortened: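 Eight concentrations, 1:4 serial dilution from a 100 uM final top, in biological duplicate. Impedance-based real-time growth of 22Rv1 cells after overnight baseline, recorded hourly and read at 80 hours. Controls: testosterone, MG132, assay media.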
# [6] = STM_H9_NormalizedViability: Cytotoxicity Assessment at 120 hours in the Stemina devTOX quickPredict H9 human embryonic stem cell (hESC)-based Assay (AID 2283784)
# Procedure, shortened: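 Here, H9 cells received test compound with daily medium renewal. Each plate included methotrexate references (1uM, 5 nM), 0.1% DMSO and media blanks; CellTiter-Fluor RFU was normalized to DMSO.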
# [7] = target: AR (gene 367) (UniProt P10275); assay: ACEA_AR_antagonist_80hr: ACEA Biosciences xCELLigence Real-Time Cell Analysis on Androgen Receptor Antagonism for Proliferation (AID 2283787);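 also: 22Rv1 human prostate cancer cells with growth followed by electrical impedance; hits lower the impedance growth signal relative to DMSO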
# Procedure, shortened: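 Impedance-based real-time growth of 22Rv1 prostate cells, read 80 h after dosing. Eight concentrations, 1:4 series, top 100 uM final (0.5% DMSO), n = 2; signal decrease scored against DMSO.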
# [8] = ArunA_NOG_NeuriteLength: ArunA Biomedical's Neurite Outgrowth (NOG) Assay for Neurite Length (AID 2283757)
# Procedure, shortened: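 Total neurite length per neuron, from traced βIII-tubulin-labelled processes longer than 10 um on viable Hoechst-gated cells, was scored as decrease from DMSO. Cells were hESC (H9)-derived neurons given 48 h chemical exposure immediately after seeding.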
# [9] = ArunA_NOG_NeuritesPerNeuron: ArunA Biomedical's Neurite Outgrowth (NOG) Assay for Neurites Per Neuron (AID 2283758)
# Procedure, shortened: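 Differentiated human H9-derived neurons exposed to chemicals for 48 h from seeding, then stained with Hoechst and βIII-tubulin/DyLight 488. Automated imaging counted neurites (processes >10 um) per valid neuron; loss of signal versus DMSO scored.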
# [10] = ArunA_NOG_BranchPointsPerNeurite: ArunA Biomedical's Neurite Outgrowth (NOG) Assay for Branch Points Per Neurite (AID 2283759)
# Procedure, shortened: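 Automated image analysis traced neurites (processes >10 um) from valid cell bodies after Hoechst and βIII-tubulin staining. hNN cells from H9 embryonic stem cells, 48 h exposure. Fitted bidirectionally against DMSO.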
# [11] = test system: zebrafish Androgen Receptor (AR), gene 100005148; assay: ATG_zfAR_XSP1: Attagene TRANS-FACTORIAL Multi-Species (XSP1) HepG2 Assay for zebrafish Androgen Receptor (AR) (AID 2283771)
# Procedure, shortened: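 Gain-of-signal versus DMSO was measured as reporter transcripts quantified by RT-PCR, fluorescent labelling and capillary electrophoresis after 24 h chemical exposure. The cells were HepG2 expressing a chimeric zebrafish AR-GAL4, co-stimulated with 3 nM 6-alpha-fluorotestosterone.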
# [12] = target: zebrafish Estrogen Receptor (ESR1), esr1 (gene 259252) (UniProt P57717); assay: ATG_zfER1_XSP1: Attagene TRANS-FACTORIAL Multi-Species (XSP1) HepG2 Assay for zebrafish Estrogen Receptor (ESR1) (AID 2283772)
# zebrafish Estrogen Receptor (ESR1), esr1 (gene 259252), sequence (P57717 whole entry, looked up, the tested form may be a part): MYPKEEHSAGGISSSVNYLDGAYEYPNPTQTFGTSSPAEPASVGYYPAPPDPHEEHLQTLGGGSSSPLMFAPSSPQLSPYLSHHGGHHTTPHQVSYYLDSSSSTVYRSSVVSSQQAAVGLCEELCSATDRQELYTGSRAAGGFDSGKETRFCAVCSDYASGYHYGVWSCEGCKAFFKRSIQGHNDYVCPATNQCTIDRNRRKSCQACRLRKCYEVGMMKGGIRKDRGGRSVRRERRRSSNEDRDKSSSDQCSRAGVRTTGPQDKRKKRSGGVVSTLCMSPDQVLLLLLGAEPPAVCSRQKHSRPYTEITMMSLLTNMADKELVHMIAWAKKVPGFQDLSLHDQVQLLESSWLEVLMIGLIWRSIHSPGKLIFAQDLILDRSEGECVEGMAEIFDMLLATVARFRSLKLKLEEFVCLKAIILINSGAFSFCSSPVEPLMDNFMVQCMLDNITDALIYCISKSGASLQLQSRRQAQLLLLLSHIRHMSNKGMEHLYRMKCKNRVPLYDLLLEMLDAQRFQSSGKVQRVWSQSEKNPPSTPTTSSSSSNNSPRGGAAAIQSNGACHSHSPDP
# Procedure, shortened: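 Reporter mRNA induction, gauged via RT-PCR/capillary electrophoresis fluorescence relative to DMSO controls, in HepG2 cells transiently carrying GAL4-UAS reporter units; 24 h dosing.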
# [13] = test system: zebrafish Estrogen Receptor (ESR2B), gene 317733; assay: ATG_zfER2b_XSP1: Attagene TRANS-FACTORIAL Multi-Species (XSP1) HepG2 Assay for zebrafish Estrogen Receptor (ESR2B) (AID 2283773)
# Procedure, shortened: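 Medium contained 3 nM 6-alpha-fluorotestosterone. Reporter mRNA induction by exogenous zebrafish ER2b-Gal4 chimera was read 24 h post-dose in transiently transfected HepG2 cells, using RT-PCR, fluorescent labelling, HpaI digestion and capillary electrophoresis.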
# [14] = test system: frog Estrogen Receptor (ESR2), gene 100174814; assay: ATG_frER2_XSP1: Attagene TRANS-FACTORIAL Multi-Species (XSP1) HepG2 Assay for frog Estrogen Receptor (ESR2) (AID 2283774)
# Procedure, shortened: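 Reporter mRNA from a multiplexed TRANS system, measured by RT-PCR with fluorescent labelling and capillary electrophoresis, 24 hours after chemical exposure. Human HepG2 liver cells carried exogenous frog ER-Gal4 chimera; medium included 3 nM 6-alpha-fluorotestosterone; increases versus DMSO analysed.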
# [15] = target: chicken Estrogen Receptor (ESR1), ESR1 (gene 396099) (UniProt P06212); assay: ATG_chERa_XSP1: Attagene TRANS-FACTORIAL Multi-Species (XSP1) HepG2 Assay for chicken Estrogen Receptor (ESR1) (AID 2283779)
# chicken Estrogen Receptor (ESR1), ESR1 (gene 396099), sequence (P06212 whole entry, looked up, the tested form may be a part): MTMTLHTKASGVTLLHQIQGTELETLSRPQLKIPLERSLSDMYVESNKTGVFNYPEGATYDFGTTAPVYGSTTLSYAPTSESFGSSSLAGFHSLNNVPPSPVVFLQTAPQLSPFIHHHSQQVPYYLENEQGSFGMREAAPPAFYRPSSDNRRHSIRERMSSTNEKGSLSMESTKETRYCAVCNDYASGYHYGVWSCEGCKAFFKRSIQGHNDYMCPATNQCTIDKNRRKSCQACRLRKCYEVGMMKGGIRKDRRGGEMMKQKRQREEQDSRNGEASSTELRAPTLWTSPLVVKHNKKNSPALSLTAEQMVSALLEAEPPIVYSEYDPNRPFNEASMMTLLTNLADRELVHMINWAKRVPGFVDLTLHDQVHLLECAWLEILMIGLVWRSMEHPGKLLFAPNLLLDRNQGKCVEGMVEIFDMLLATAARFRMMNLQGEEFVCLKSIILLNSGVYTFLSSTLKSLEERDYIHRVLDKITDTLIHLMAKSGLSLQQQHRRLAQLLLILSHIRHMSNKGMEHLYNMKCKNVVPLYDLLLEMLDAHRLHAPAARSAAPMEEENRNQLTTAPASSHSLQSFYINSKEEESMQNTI
# Procedure, shortened: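 Trans-activation of an exogenous chicken ERα–Gal4 chimera read as reporter transcript (RT-PCR, fluorescent labeling, capillary electrophoresis) after 24 h compound exposure of transfected HepG2; medium held 3 nM 6-alpha-fluorotestosterone. Positive-direction fit against DMSO.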
# [16] = test system: frog Estrogen Receptor (ESR1), gene 398734; assay: ATG_frER1_XSP1: Attagene TRANS-FACTORIAL Multi-Species (XSP1) HepG2 Assay for frog Estrogen Receptor (ESR1) (AID 2283777)
# Procedure, shortened: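 HepG2 cells transiently transfected with GAL4-UAS reporter units and frog ER–Gal4 chimera were dosed for 24 h with 3 nM 6-alpha-fluorotestosterone present. Reporter mRNA was measured by RT-PCR and capillary electrophoresis; gain of signal fitted versus DMSO.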
# [17] = test system: zebrafish Estrogen Receptor (ESR2A), gene 317734; assay: ATG_zfER2a_XSP1: Attagene TRANS-FACTORIAL Multi-Species (XSP1) HepG2 Assay for zebrafish Estrogen Receptor (ESR2A) (AID 2283778)
# Procedure, shortened: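 Reporter transcripts were quantified by RT-PCR, 6-FAM labelling, HpaI digestion and capillary electrophoresis after 24 h dosing. The cells were HepG2 transiently carrying a zebrafish ER2a–Gal4 construct plus multiplexed UAS reporters; medium contained 3 nM 6-alpha-fluorotestosterone.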
# [18] = test system: turtle Estrogen Receptor (ESR1), gene 101933533; assay: ATG_trERa_XSP1: Attagene TRANS-FACTORIAL Multi-Species (XSP1) HepG2 Assay for turtle Estrogen Receptor (ESR1) (AID 2283781)
# Procedure, shortened: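 Transactivation measured 24 h post-dose as reporter mRNA (RT-PCR, fluorescent capillary electrophoresis) from an NR-Gal4 turtle ER construct in HepG2. Medium included 3 nM 6-alpha-fluorotestosterone; increase over DMSO fitted.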
smiles,measurement,setting,value
CCOP(=S)(OCC)OC(Cl)C(Cl)(Cl)Cl (stereo not drawn),outcome,[1],inactive
same,AC50,[2],76.4 µM (active)
CCOC(=O)CC(SP(=O)(OC)OC)C(=O)OCC (stereo not drawn),outcome,[1],inactive
same,outcome,[3],inactive
same,outcome,[4],inactive
same,outcome,[2],inactive
C=C(C)[C@H]1Cc2c(ccc3c2O[C@@H]2COc4cc(OC)c(OC)cc4[C@@H]2C3=O)O1,outcome,[1],inactive
same,AC50,[3],0.284 µM (active)
same,AC50,[4],0.413 µM (active)
same,outcome,[2],inactive
same,outcome,[5],inactive
same,AC50,[6],0.515 µM (active)
same,AC50,[7],1.54 µM (active)
CCCSP(=O)(OCC)Oc1ccc(Br)cc1Cl (stereo not drawn),outcome,[1],inactive
same,outcome,[3],inactive
same,outcome,[4],inactive
same,AC50,[2],38.6 µM (active)
CC1=NNC(=O)N(/N=C/c2cccnc2)C1,AC50,[8],73.8 µM (active)
same,AC50,[9],65 µM (active)
same,AC50,[10],66.2 µM (active)
same,outcome,[3],inactive
same,outcome,[4],inactive
same,outcome,[2],inactive
same,outcome,[6],inactive
CC(=NC#N)N(C)Cc1ccc(Cl)nc1,outcome,[3],inactive
same,outcome,[4],inactive
same,outcome,[2],inactive
CCCOCC(=Nc1ccc(Cl)cc1C(F)(F)F)n1ccnc1,AC50,[1],36.8 µM (active)
same,outcome,[11],inactive
same,outcome,[12],inactive
same,outcome,[13],inactive
same,AC50,[14],2.94 µM (active)
same,AC50,[3],22.7 µM (active)
same,AC50,[4],6 µM (active)
same,outcome,[15],inactive
same,AC50,[2],23.1 µM (active)
CCCCN(CC)c1c([N+](=O)[O-])cc(C(F)(F)F)cc1[N+](=O)[O-],AC50,[3],60.9 µM (active)
same,AC50,[4],43.8 µM (active)
C#CCC1=C(C)C(OC(=O)C2C(C=C(C)C)C2(C)C)CC1=O (stereo not drawn),outcome,[1],inactive
same,AC50,[13],25.3 µM (active)
same,AC50,[14],23.4 µM (active)
same,AC50,[3],67.2 µM (active)
same,AC50,[4],49.8 µM (active)
same,AC50,[2],49.8 µM (active)
CCOP(=S)(OCC)Oc1cc(C)nc(C(C)C)n1,outcome,[1],inactive
same,outcome,[3],inactive
same,outcome,[4],inactive
same,AC50,[2],82 µM (active)
same,AC50,[6],87.1 µM (active)
CCOP(=S)(OCC)Oc1ccc2c(C)c(Cl)c(=O)oc2c1,outcome,[1],inactive
same,AC50,[13],44.6 µM (active)
same,AC50,[14],34.6 µM (active)
same,outcome,[3],inactive
same,AC50,[4],31 µM (active)
same,outcome,[16],inactive
same,outcome,[17],inactive
same,outcome,[15],inactive
same,outcome,[18],inactive
O=c1ccc(=O)[nH][nH]1,outcome,[1],inactive
same,outcome,[2],inactive
CCOP(=O)(SC(C)CC)N1CCSC1=O (stereo not drawn),outcome,[1],inactive
same,outcome,[4],inactive
C[Si](Cn1cncn1)(c1ccc(F)cc1)c1ccc(F)cc1,outcome,[10],inactive
same,AC50,[3],60.4 µM (active)
same,AC50,[4],50 µM (active)
same,AC50,[2],76.2 µM (active)
same,AC50,[6],80.6 µM (active)
CCc1cnc(C2=NC(C)(C(C)C)C(=O)N2)c(C(=O)O)c1 (stereo not drawn),outcome,[3],inactive
same,outcome,[4],inactive
N#CSCSC#N,AC50,[1],53.8 µM (active)
same,AC50,[3],7.42 µM (active)
same,AC50,[4],7.39 µM (active)
same,AC50,[2],6.97 µM (active)
same,AC50,[6],20.5 µM (active)
same,AC50,[7],11.7 µM (active)
CCCSP(=O)(OCC)SCCC,outcome,[1],inactive
same,outcome,[3],inactive
same,AC50,[4],28.8 µM (active)
same,AC50,[7],34 µM (active)
CCOP(=O)(NC(C)C)Oc1ccc(SC)c(C)c1 (stereo not drawn),outcome,[1],inactive
same,AC50,[3],9.92 µM (active)
same,AC50,[4],32.7 µM (active)
same,AC50,[7],40.5 µM (active)
CCOP(=S)(Oc1cnc(C(C)(C)C)nc1)OC(C)C (stereo not drawn),AC50,[1],61.8 µM (active)
same,AC50,[3],46.3 µM (active)
same,AC50,[4],50 µM (active)
same,AC50,[2],81.4 µM (active)
COP(=O)(NC(C)=O)SC (stereo not drawn),AC50,[1],37.5 µM (active)
same,outcome,[3],inactive
same,outcome,[4],inactive
same,outcome,[2],inactive
CCCCSP(=O)(SCCCC)SCCCC,AC50,[3],78.1 µM (active)
same,AC50,[4],67.1 µM (active)
same,AC50,[2],71.4 µM (active)
CCC(=O)Nc1ccc(Cl)c(Cl)c1,outcome,[1],inactive
same,outcome,[3],inactive
same,AC50,[4],20.7 µM (active)
same,AC50,[7],20 µM (active)
CN(C)NC(=O)CCC(=O)O,outcome,[3],inactive
same,outcome,[4],inactive
same,outcome,[2],inactive
CCc1cccc(C)c1N(C(=O)CCl)C(C)COC (stereo not drawn),outcome,[11],inactive
same,outcome,[12],inactive
same,AC50,[13],35.8 µM (active)
same,AC50,[14],48.9 µM (active)
same,outcome,[3],inactive
same,outcome,[4],inactive
same,AC50,[16],3.42 µM (active)
same,outcome,[17],inactive
same,AC50,[15],9.46 µM (active)
same,AC50,[18],17.4 µM (active)
same,outcome,[2],inactive
CCC(=NOC/C=C/Cl)C1=C(O)CC(C2CCOCC2)CC1=O (stereo not drawn),outcome,[1],inactive
same,outcome,[3],inactive
same,outcome,[2],inactive
same,outcome,[6],inactive
COP(=O)(OC)SCn1c(=O)oc2cc(Cl)cnc21,outcome,[1],inactive
same,AC50,[3],23.7 µM (active)
same,AC50,[4],17.2 µM (active)
same,AC50,[2],76.2 µM (active)
same,outcome,[5],inactive
same,AC50,[7],21.7 µM (active)
COP(=O)(OC)C(O)C(Cl)(Cl)Cl (stereo not drawn),outcome,[3],inactive
same,AC50,[4],50 µM (active)
same,AC50,[2],76.5 µM (active)
CC1(C(=O)Nc2ccc(O)c(Cl)c2Cl)CCCCC1,outcome,[1],inactive
same,AC50,[3],64.9 µM (active)
same,AC50,[4],50 µM (active)
